# Hits are enriched below; roughly 4.9% of the tested compounds scored in any of these assays.
# PP5 inh – inhibitors of human protein phosphatase 5 (PP5); inhibition, % at 6.7 µM; purified PP5c, OMFP substrate fluorescence; AID 1987; 320,000 compounds, 0.18% hits;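 active = inhibition above the campaign's mean inhibition across all tested compounds plus 3 SD, cut at about 9.5% in these data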
# PP1 counter – counter-screen for PP5 inhibitors: inhibitors of human PP1-alpha; purified PP1alpha, OMFP fluorescence; inhibition, % at 6.7 µM; 320,000 compounds, 0.9% hits;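 active = inhibition above the mean inhibition of all tested compounds plus 3 SD, computed separately for each screening campaign, cut at about 15% in these data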
# CSC inhib – cancer stem cell inhibition | cancer stem cell-like cells viability, luminescence | inhibition, % at 7.5 µM | 300,000 compounds, 1.1% hits | AID 2717; in the data active = inhibition above about 75%; inconclusive = no clear call, values can overlap the other calls; tested in HMLE shEcad cells
# Mdm2-MdmX inh – disrupts the human Mdm2-MdmX interaction; O15151+Q00987; SaOS-2 split-luciferase Mdm2/MdmX complementation, luminescence; inhibition, % at 8 µM; 330,000 compounds, 3% hits; AID 485346;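 active = inhibition of at least 50% at 8 µM in the primary screen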
# Target sequence (O15151 whole entry, looked up): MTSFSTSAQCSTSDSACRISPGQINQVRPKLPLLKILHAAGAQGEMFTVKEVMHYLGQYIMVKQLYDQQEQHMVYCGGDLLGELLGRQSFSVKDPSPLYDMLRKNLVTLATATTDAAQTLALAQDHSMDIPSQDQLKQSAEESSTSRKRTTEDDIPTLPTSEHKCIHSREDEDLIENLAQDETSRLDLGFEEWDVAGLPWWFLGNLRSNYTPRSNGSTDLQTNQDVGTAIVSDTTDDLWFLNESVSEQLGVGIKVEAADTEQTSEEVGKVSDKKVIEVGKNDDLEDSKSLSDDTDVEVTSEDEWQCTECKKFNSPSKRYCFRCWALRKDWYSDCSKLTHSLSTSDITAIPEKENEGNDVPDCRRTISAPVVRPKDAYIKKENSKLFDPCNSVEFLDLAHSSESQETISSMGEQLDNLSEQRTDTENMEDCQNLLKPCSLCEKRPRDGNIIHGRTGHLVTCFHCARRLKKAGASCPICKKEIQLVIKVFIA
# Target sequence (Q00987 whole entry, looked up): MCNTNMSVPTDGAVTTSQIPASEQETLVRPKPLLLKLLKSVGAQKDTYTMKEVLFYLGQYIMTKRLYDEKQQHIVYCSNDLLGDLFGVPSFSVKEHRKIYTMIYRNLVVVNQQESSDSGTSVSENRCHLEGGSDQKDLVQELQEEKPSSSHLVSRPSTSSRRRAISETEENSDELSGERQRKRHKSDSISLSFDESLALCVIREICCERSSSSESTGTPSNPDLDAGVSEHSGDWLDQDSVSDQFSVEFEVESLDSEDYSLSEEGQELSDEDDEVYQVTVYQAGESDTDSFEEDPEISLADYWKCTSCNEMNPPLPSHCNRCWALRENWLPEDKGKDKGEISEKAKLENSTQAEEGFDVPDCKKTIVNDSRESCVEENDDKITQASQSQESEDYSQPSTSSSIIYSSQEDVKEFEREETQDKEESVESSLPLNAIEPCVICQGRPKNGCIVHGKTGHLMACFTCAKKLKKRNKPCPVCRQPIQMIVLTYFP
# Calb FLC – C. albicans growth modulation with fluconazole | C. albicans CaCi-2 (fluconazole-resistant clinical isolate) + fluconazole, Alamar Blue growth, 48 h | growth inhibition, % (test concentration not listed) | 300,000 compounds, 0.57% hits;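 active = growth inhibition above about 58% in most replicates, limit read from the data, passing the limit was not always enough; inconclusive = exactly half the replicates above a set limit; inactive = most replicates below a set limit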;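 also: all wells also contain fluconazole at 8 µg/ml as a sub-toxic cotreatment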
# Beta apoptosis – blocks beta cell apoptosis | 300,000 compounds, 0.8% hits | AID 435005 | INS-1E cytokine-induced death, ATP luminescence, 48 h; percent of positive-control rescue, neutral wells zero | protection from apoptosis, % (concentration not given with the values);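 active = Every replicate reaches about 75%, or at least half do and their mean reaches it too, limit read from the data; inconclusive = At least half of replicates reach the limit but their mean does not; inactive = Under half of replicates reach the limit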;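 also: higher means more ATP so stronger rescue from cytokine killing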
# Mdm2 MdmX conf – human Mdm2/MdmX binding inhibition, confirmed. shares compounds with Mdm2-MdmX inh. luminescent assay. inhibition, % at 8 µM. 10,000 compounds, 55% hits. AID 489028; in the data active = inhibition above about 40%
# FLuc counter – counter-screen for Mdm2/MdmX inhibitors: full-length luciferase; shares compounds with Mdm2-MdmX inh; SaOS-2 full-length luciferase counterscreen, luminescence; inhibition, % at 8 µM; 6,200 compounds, 77% hits;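 active = mean inhibition at 8 µM reaching about 37%, which flags the compound as non-specific, limit read from the data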;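 also: p53-null SaOS-2 cells with luciferase driven by a doxycycline-inducible promoter; compound on cells about two nights before reading with doxycycline added after day one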
# Hits are given with their value; n = inactive; u = inconclusive; x = not tested or not shown; + = active, no number.
SMILES,PP5 inh,PP1 counter,CSC inhib,Mdm2-MdmX inh,Calb FLC,Beta apoptosis,Mdm2 MdmX conf,others
O=C(CCl)N(c1ccccc1)C1CCS(=O)(=O)C1 (stereo not drawn),n,n,n,99,n,n,93,FLuc counter=55
Cc1cccn2c(=O)c3cc(C(=O)NCCN4CCOCC4)c(=N)n(Cc4ccc(F)cc4)c3nc12,n,n,n,81,n,n,78,FLuc counter=n
Cc1cc(NC(=O)C2CCCCC2)n(-c2nc3ccccc3[nH]2)n1,n,n,n,57,n,n,43,FLuc counter=68
CCOc1cccc(-c2nnc3sc(C4CCCCC4)nn23)c1,n,n,n,n,n,n,x,
COc1cc(C(=O)Nc2nc(-c3cc(C)ccc3C)c(C)s2)ccc1OCC(=O)Nc1ccc(F)cc1,n,n,n,n,n,x,x,
CC(=O)c1cccc(NS(=O)(=O)c2cc(-c3cnc(C4CC4)o3)ccc2C)c1,n,n,u,57,x,n,60,FLuc counter=61
CCOC(=O)c1sc2nc(CSc3ccccc3)nc(NCCN(C)C)c2c1C,n,n,n,51,n,n,n,
CCOc1ccccc1NC(=O)C(NCC1(N2CCCCC2)CCCCC1)c1ccccc1 (stereo not drawn),n,n,n,n,n,n,x,
COc1ccc(Sc2ccc(-c3nc4cnccn4c3NC3CCCCC3)cc2OC)cc1,x,x,104,85,x,n,n,
CN1CCN(c2ncnc3c2cnn3-c2ccc(Cl)cc2)CC1,n,n,n,51,n,n,60,FLuc counter=+
CC(C)(C)c1cc(C(=O)N/N=C/c2ccccc2O)n(-c2ccccc2)n1,n,n,117,70,n,85,77,FLuc counter=n
CCOc1ccc(N2CC(C(=O)N3CCN(c4ccccn4)CC3)CC2=O)cc1 (stereo not drawn),n,n,n,n,n,n,x,
O=C(Nc1cccc(Cl)c1)c1nc[nH]c1C(=O)NCCCCNC(=O)c1[nH]cnc1C(=O)Nc1cccc(Cl)c1,x,x,x,86,x,n,n,
CCOC(=O)CSC1=C(C#N)C(c2ccc(C)o2)CC(=O)N1 (stereo not drawn),n,n,n,65,n,n,52,FLuc counter=73
CN(C)CCCn1c(=O)n(CCc2ccccc2)c(=O)c2c3c(sc21)CCCCC3,n,n,n,77,n,x,n,
Cc1cc(NC(=O)c2c(Br)c(C)nn2C)no1,n,n,n,n,n,x,x,
C/C(=N\NC(=O)c1c(Cl)c(C)nn1C)c1ccc(NC(=O)C2CCC2)cc1,n,n,n,56,n,n,75,FLuc counter=67
CCc1nc(N2CCN(CC(=O)NCC3CCCO3)CC2)c(C#N)c2c1COC(C)(C)C2 (stereo not drawn),n,n,n,n,n,n,x,
O=C(C1CCN(Cc2nc(Cc3cccc(F)c3)no2)CC1)N1CCOCC1,n,n,n,n,n,n,x,
Cc1ccc2nc(NC(=O)c3cccc(-c4cc5ccccc5oc4=O)c3)sc2c1,n,n,99.4,81.2,n,n,67.7,FLuc counter=105.3
COc1cccc(/C=N/NC(=O)c2c(C)nc3ccc(Br)cn23)c1O,n,n,89,67,109,82,74,FLuc counter=n
Cc1cccc(NC(=O)c2nc[nH]c2C(=O)NCc2ccccc2)c1,n,n,n,n,x,n,x,
Cc1ccc(NC(=O)C2CCN(C(=O)c3ccc(F)cc3)CC2)nc1,n,n,n,n,x,n,x,
COc1ccc(S(=O)(=O)NCC2CCCN(C(=O)c3ccccc3)C2)cc1 (stereo not drawn),n,n,n,n,n,n,x,
CCN1CCN(CCCNC(=O)c2ccc3c(c2)NC(=O)c2ccccc2S3)CC1,n,n,n,n,n,n,x,
SMILES,PP5 inh,PP1 counter,CSC inhib,Mdm2-MdmX inh,Calb FLC,Beta apoptosis,Mdm2 MdmX conf,others
Oc1ccccc1/C=N/[n+]1ccccc1,n,n,n,53,n,n,53,FLuc counter=121
O=C(Nc1cccc(NC(=O)c2cccs2)c1)c1ccc([N+](=O)[O-])o1,n,n,u,61,n,n,56,FLuc counter=44
O=C(O)c1cccc(NC(=S)NC(=O)c2ccncc2)c1,n,n,n,53,n,n,n,
N#Cc1cc2c(nc1SCC(N)=O)CCCCC2,n,n,n,n,n,n,x,
CCn1c(SCC(=O)Nc2cc(C)on2)nc2c(c1=O)SCC2,n,n,x,n,n,n,x,
CCOC(=O)CSc1ccc(C(=O)Nc2ccc(OC)cc2)cn1,n,n,n,n,n,x,x,
Cc1cccc(NC(=O)c2cc3c(=O)n4ccccc4nc3s2)c1,n,n,n,n,n,n,x,
O=[N+]([O-])c1ccc2ncnc(N3CCN(Cc4ccc5c(c4)OCO5)CC3)c2c1,n,n,n,74,n,n,65,FLuc counter=n
COc1ccc(S(=O)(=O)Nc2cc3c(cc2C(C)=O)OCO3)cc1,n,n,n,63,u,n,51,FLuc counter=63
Cc1ccc(NC(=O)COC(=O)C2CC3CCCC(C2)C3=O)c([N+](=O)[O-])c1 (stereo not drawn),n,n,n,n,x,n,x,
CCOCCCNC(=O)/C(C#N)=C/c1cc(OC)c(O)c([N+](=O)[O-])c1,n,n,n,n,n,n,x,
Cc1cc(O)c(/C=N/Nc2cccc(Cl)c2)c(=O)o1,n,n,n,n,n,n,x,
COc1ccc(/C=N\NC(=O)c2c(C)nc3ccc(Br)cn23)cc1,n,n,n,59,n,n,52,FLuc counter=49
CS(=O)(=O)c1ccccc1-c1nnc(NC(=O)COc2ccc(Cl)cc2)o1,n,n,n,n,n,n,x,
CCOC(=O)N1CCN(S(=O)(=O)c2ccc(C(=O)Nc3nnc(C4CC4)o3)cc2)CC1,n,n,n,n,n,n,x,
CCCCNC(=O)C(C1CCCCC1)N(CCN(C)C)C(=O)CCCN1C(=O)NC(c2ccc(-c3ccccc3)cc2)C(C(=O)OCc2ccccc2)=C1C (stereo not drawn),x,x,x,97,x,x,57,FLuc counter=n
Cc1ccc2cccc(S(=O)(=O)N3CCCc4ccccc43)c2n1,n,n,n,n,n,n,x,
Cc1nn(C)cc1C(C)Nc1nc2nonc2nc1N1CCCCC1 (stereo not drawn),n,n,n,n,n,n,x,
O=C1c2ccccc2C(O)(c2ccccc2)N1CCc1ccccc1 (stereo not drawn),n,n,n,n,n,n,x,
COc1ccccc1NC(=O)Nc1nc(CC(=O)N2CCN(c3ccc(F)cc3)CC2)cs1,n,n,n,70,n,x,40,FLuc counter=83
CCOC(=O)C1CCN(Cc2ccc(OCc3ccccc3)c(OC)c2)CC1,n,n,n,n,n,n,x,
O=C1N/C(=C/c2cccs2)C(=O)N1Cc1ccc(Br)cc1,n,n,n,54,n,n,n,
CCOC(=O)CSc1nc2c(c(=O)[nH]1)C(C)(CC)Cc1ccccc1-2 (stereo not drawn),n,n,n,57,n,u,53,FLuc counter=54
NS(=O)(=O)c1ccc(-n2nc(C(=O)O)cc2-c2ccc(Cl)cc2)cc1,n,n,n,n,n,n,x,

# Compound activity (PubChem BioAssay)
